The campaign covered roughly 1,100 compounds. About 860 (78%) were called active. Roughly 19% stayed inconclusive and do not appear here. Calls follow the shape of the dose curve; as a rule, active = well fitted activation curve with a large enough effect; inconclusive = small, poorly fitted or top-dose-only effect; inactive = flat fitted curve, though single readings scatter. So high a share suggests a set chosen from earlier hits. Some of the results follow.
Assay: qHTS of Nrf2 Activators: Hit Validation in Primary Assay; also: nearly all actives have a fitted effect of over 70% in size
Details: Nrf2/ARE reporter cell assay; Potency: activation; series mostly up to 46.1 µM
Procedure, shortened: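 AREc32 cells stably carrying an ARE-driven firefly luciferase, plated overnight, then exposed 24 h at 37 °C to compounds at several concentrations. ARE activation read as luminescence with Steady-Glo after 30 min at room temperature.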
Potency is read from the fitted curve at half-maximal effect.

Row | SMILES | Potency
1 | O=[N+]([O-])c1cc(-c2nc(-c3ccccc3)no2)ccc1NCc1cccnc1 | 2.31 µM (active)
2 | CC(C)(C)/C(O)=C/c1nc2cc(Cl)ccc2oc1=O | 13 µM (active)
3 | COc1c(C(=O)Nc2nnc(C3CC3)s2)csc1Cl | 8.2 µM (active)
4 | O=C(CCCCCCC(=O)Nc1ccccc1)NO | 2.31 µM (active)
5 | N/C(=N\OC(=O)/C=C/c1ccccc1)c1cccnc1 | 20.6 µM (active)
6 | N/C(=N\OC(=O)c1ccco1)c1cccc(Br)c1 | 20.6 µM (active)
7 | O=[N+]([O-])c1cccc(-c2cn(-c3ccccc3)c(=S)[nH]2)c1 | inactive
8 | Cc1ccccc1NC(=O)/C(C#N)=C/c1ccsc1 | 4.11 µM (active)
9 | O=C(COC(=O)/C=C/c1ccco1)Nc1ccc(F)cc1Cl | 5.8 µM (active)
10 | Cn1c(NC(=O)/C=C/c2ccccc2)cc(=O)n(C)c1=O | 20.6 µM (active)
11 | N#C/C(=C\c1ccccc1[N+](=O)[O-])c1nc(C2CC2)cs1 | 11.6 µM (active)
12 | Clc1ccsc1-c1csc(-c2cccnc2)n1 | 2.06 µM (active)
13 | COC(=O)c1ccc2nc(-c3cccc(Br)c3)c(CC3CCCCC3)n2c1 | 13 µM (active)
14 | COC(=O)c1ccc2nc(-c3ccco3)c(Cc3cccc(Cl)c3)n2c1 | 23.1 µM (active)
15 | O=C1COc2ccc(C(=O)COC(=O)/C=C/c3ccco3)cc2N1 | 2.06 µM (active)
16 | COc1ccccc1NC(=O)c1ccc(Cl)c(S(=O)(=O)NCc2ccco2)c1 | 10.3 µM (active)
17 | COc1ccc(NC(=O)c2ccc([N+](=O)[O-])s2)c([N+](=O)[O-])c1 | 9.2 µM (active)
18 | O=C(Nc1nc2ccsc2c(=O)s1)c1ccco1 | 1.3 µM (active)
19 | Oc1ccc(Br)cc1-c1cc(-c2ccco2)[nH]n1 | 3.66 µM (active)
20 | Cc1ccc([N+](=O)[O-])cc1NC(=S)NC(=O)c1ccco1 | 4.11 µM (active)
21 | O=c1cc(COc2ccccc2[N+](=O)[O-])nc2sccn12 | 9.2 µM (active)
22 | O=c1cc(/C=C/c2ccccc2)oc2ccccc12 | 2.31 µM (active)
23 | Cc1cccc(N=C/C(C(=O)C(F)(F)F)=C(\O)c2ccco2)c1 | 20.6 µM (active)
24 | Fc1ccc2cc(-c3ccsc3)ncc2c1 | 7.31 µM (active)
25 | Cc1cc(NC(=S)NC(=O)c2ccco2)c2ccccc2n1 | 2.59 µM (active)
26 | COc1ccc(Cl)cc1NC(=O)c1cc(C)no1 | 10.3 µM (active)
27 | Cc1c(=O)n(OCc2ccccc2)c2ccccc2[n+]1[O-] | 3.26 µM (active)

Row | SMILES | Potency
28 | O=C(N/N=C/c1ccc(Br)s1)c1cccs1 | 2.91 µM (active)
29 | C=C1C2=C(C(=O)N1OC)[C@@H](O)[C@@](C)(O)[C@@H](CCCCC)O2 | 23.1 µM (active)
30 | CC(=O)OC1(C(C)=O)CCC2C3CC(C(F)(F)F)C4=CC(=O)CCC4(C)C3CCC21C (stereo not given) | 4.61 µM (active)
31 | CCCN(C(=O)c1ccco1)c1nnc(-c2ccccc2C)s1 | 8.2 µM (active)
32 | COc1cc(/C=N/Nc2ccccn2)cc(OC)c1O | 5.8 µM (active)
33 | COC(=O)C(=C/C=C/c1ccco1)C(=O)OC | 9.2 µM (active)
34 | COc1cc(OC)cc(-c2nc3ccccc3s2)c1 | 13 µM (active)
35 | CCOc1ccccc1NS(=O)(=O)c1c(C(=O)OC)sc2cccc(F)c12 | 14.6 µM (active)
36 | Cc1sc2ncnc(NCc3ccco3)c2c1C | 3.66 µM (active)
37 | c1ccc(-c2cc3c(ccc4nonc43)nn2)cc1 | 7.31 µM (active)
38 | COc1cc(OC)cc(C(=O)O/N=C(\N)c2cccc(C)c2)c1 | inactive
39 | C/C(=N\NC(=O)c1cccc(S(=O)(=O)Nc2cccc(Cl)c2)c1)c1cccs1 | inactive
40 | O=C(Nc1cccc(F)c1)c1ccco1 | inactive
41 | COC(=O)c1sccc1NC(=O)c1ccc(OC)c(OC)c1 | 4.61 µM (active)
42 | N#Cc1c(-c2ccco2)cc(-c2ccc(F)cc2)nc1N | 2.31 µM (active)
43 | Cc1cc(C)c(C#N)c(SCC(=O)c2cccs2)n1 | 5.17 µM (active)
44 | Cc1ccc(NC(=O)CC2S/C(=N/N=C/c3ccco3)NC2=O)cc1Cl (stereo not given) | 1.03 µM (active)
45 | O=c1oc2ccc(Cl)cc2nc1/C=C(\O)c1ccco1 | 14.6 µM (active)
46 | CC(C)c1ccc(NC(=O)c2sccc2-n2cccc2)cc1 | 2.59 µM (active)
47 | Cc1cc(C(=O)Nc2cc(Br)ccc2O)on1 | 13 µM (active)
48 | CC(C)(C)c1csc(NC(=O)CCS(=O)(=O)c2ccc(F)cc2)n1 | 20.6 µM (active)
49 | C#CCSc1nc(-c2ccccc2)cc(C(F)(F)F)c1C#N | 11.6 µM (active)
50 | CC1CCc2c(cc(-c3ccccc3)n2-c2ccc(C(=O)NC(C)C)cc2)C1 (stereo not given) | 23.1 µM (active)
51 | Clc1ccc(-c2ccnc(-n3cccc3)n2)s1 | 2.59 µM (active)
52 | Cc1ccc(N=C/C(C(=O)C(F)(F)F)=C(\O)c2ccco2)cc1Cl | 7.31 µM (active)
53 | CC1Sc2n(c3ccccc3[n+]2C)N=C1c1ccccc1 (stereo not given) | 7.31 µM (active)
54 | Nc1ccccc1N1C(=O)c2cccc3cccc(c23)C1=O | 16.4 µM (active)

Row | SMILES | Potency
55 | COC(=O)C1=C(C)N(c2ccc(Br)cc2)C(=O)/C1=C\c1ccco1 | 18.4 µM (active)
56 | CCn1c(=N)n(CC(=O)c2cccc([N+](=O)[O-])c2)c2ccccc21 | 2.31 µM (active)
57 | O=C(/C=C/c1ccco1)Nc1cccc2cccnc12 | 0.82 µM (active)
58 | Cc1ccc(OCC(=O)Nc2cccc3ccccc23)c([N+](=O)[O-])n1 | 11.6 µM (active)
59 | Cc1cc(C)c(C#N)c(OCC(=O)c2ccc(Br)cc2)n1 | 4.61 µM (active)
60 | O=C(/C=C/c1ccccc1Cl)Nn1cnc2ccccc2c1=O | 2.91 µM (active)
61 | O=C(/C=C/Nc1ccc(F)c(Cl)c1)c1ccco1 | 1.3 µM (active)
62 | Clc1cc(-c2ccccc2)nc(-c2ccccc2)n1 | 5.8 µM (active)
63 | COC(=O)c1ccc2nc(-c3cccc(Cl)c3)c(Cc3ccccc3OC)n2c1 | 2.91 µM (active)
64 | O=C(/C=C/c1ccc(-c2ccccc2[N+](=O)[O-])o1)c1ccccc1 | 3.66 µM (active)
65 | NC(=O)N/N=C/c1ccccc1OC(=O)c1ccccc1Br | 3.26 µM (active)
66 | CN1CCN(CCCNC(=O)c2cc3c(=O)n(C)c4ccccc4c3s2)CC1 | 8.2 µM (active)
67 | O=[N+]([O-])c1cc(Cl)cc(/C=N/Nc2nc3ccccc3s2)c1O | inactive
68 | COc1ccc([N+](=O)[O-])cc1NC(=O)c1ccco1 | 5.17 µM (active)
69 | CSC1=NC(C)(C)C=C(/C=C/c2ccc(Cl)cc2)N1 | 9.2 µM (active)
70 | COC(=O)c1ccccc1NC(=O)/C=C/c1ccco1 | 0.411 µM (active)
71 | Cc1cc(C)c2c(N)c(C(=O)c3ccc(Br)cc3)oc2n1 | 4.11 µM (active)
72 | Cc1sc2ncnc(SCc3ccco3)c2c1C | 2.91 µM (active)
73 | COc1ccc(COc2ccsc2C(=O)Nc2ccc(Cl)cc2)cc1 | 4.61 µM (active)
74 | Cc1csc(-c2ccc3cc(Cl)cc(Cl)c3n2)n1 | 2.59 µM (active)
75 | CCNc1ccc(-c2nc(-c3ccco3)no2)cc1[N+](=O)[O-] | 1.46 µM (active)
76 | Cc1ccc(O)c(NC(=O)c2cccc(NC(=O)c3ccco3)c2)c1 | 2.59 µM (active)
77 | O=C(Cn1cnc2scc(-c3cccc([N+](=O)[O-])c3)c2c1=O)NCc1ccco1 | 7.31 µM (active)
78 | N#Cc1ccccc1N/C=C/C(=O)c1ccc(Cl)cc1 | 2.31 µM (active)
79 | Cc1cc(C)n(-c2nc3ccccc3c(=O)n2OCc2ccc(F)cc2)n1 | 1.84 µM (active)
80 | O=C(CN1CCS(=O)(=O)CC1)N/N=C/c1cccc(C(F)(F)F)c1 | 2.31 µM (active)
81 | COc1ccc(NC(=O)Nc2nnc(-c3ccccc3F)s2)cc1 | 1.84 µM (active)

Row | SMILES | Potency
82 | O=C(Nc1cccc(F)c1)c1cc(-c2ccco2)nc2ccccc12 | 2.06 µM (active)
83 | Cc1cccc(NC(=O)Nc2ccccc2[N+](=O)[O-])n1 | 8.2 µM (active)
84 | FC(F)(F)c1ccccc1Cc1c(-c2ccccc2)nc2c3ccccc3ccn12 | 14.6 µM (active)
85 | C1=C(c2ccc(-c3ccccc3)cc2)Nc2ncnn2C1c1ccco1 (stereo not given) | 6.51 µM (active)
86 | c1coc(-c2ccnc(-n3cccc3)n2)c1 | 2.59 µM (active)
87 | Cc1ccc(O)c(NC(=O)c2cc([N+](=O)[O-])ccc2Cl)c1 | 2.91 µM (active)
88 | Cc1ccc([N+](=O)[O-])cc1NC(=O)c1ccc(C(C)(C)C)cc1 | 4.61 µM (active)
89 | O=C(Nc1cnc2ccccc2c1)c1ccco1 | 2.91 µM (active)
90 | O=C(c1ccco1)c1cc2c(ccc3ccccc32)oc1=O | 9.2 µM (active)
91 | O=C(CC1S/C(=N/N=C/c2ccco2)NC1=O)Nc1ccccc1 (stereo not given) | 1.84 µM (active)
92 | O=C1Nc2ccccc2/C1=C/c1ccccc1Cl | 2.31 µM (active)
93 | Cc1ccc(S(=O)(=O)CCSC(=N)N)cc1 | 18.4 µM (active)
94 | O=C(CSc1nccc(-c2cccs2)n1)Nc1ccc(F)c(Cl)c1 | 20.6 µM (active)
95 | c1coc(CSc2ncnc3c2oc2ccccc23)c1 | 2.91 µM (active)
96 | Cc1cc(C)cc(OC(=O)CS(=O)c2ccc(C(F)(F)F)cc2[N+](=O)[O-])c1 (stereo not given) | 18.4 µM (active)
97 | O=C(CC(=O)c1ccccc1O)c1cccc(F)c1 | 4.61 µM (active)
98 | Cc1cccc(NC(=S)NC(=O)c2ccc(Br)o2)c1 | 10.3 µM (active)
99 | Fc1ccc2nncc(SCc3ccccc3Cl)c2c1 | 2.06 µM (active)
100 | O=C(Nc1ccc(Br)c(Cl)c1)c1ccco1 | 2.06 µM (active)
101 | O=C(CSc1ccc(-c2ccco2)nn1)N1CCCC1 | 1.84 µM (active)
102 | O=C(N/N=C/C=C/c1ccco1)c1cccc([N+](=O)[O-])c1 | 0.366 µM (active)
103 | O=C(NC(=S)Nc1ccc(Cl)cn1)c1cccs1 | 2.91 µM (active)
104 | N#Cc1c(NC(=O)c2ccc([N+](=O)[O-])o2)sc2c1CCC2 | 3.66 µM (active)
105 | COc1cccc(C(=O)Nc2cc(C)c3c(=O)oc4ccccc4c3n2)c1 | 2.06 µM (active)
